# Reference: the supplement of paper PMC3334620
# Whole data set: some 33,000 sequences, median “E-score (-0.5 to 0.5)” near -0.021, cut for the highest 2% near 0.32. This is one part of a sample in which the highest values are shown more often than they occur.
# Target: T1, Zap1 (UniProt P47043)
# T1 sequence: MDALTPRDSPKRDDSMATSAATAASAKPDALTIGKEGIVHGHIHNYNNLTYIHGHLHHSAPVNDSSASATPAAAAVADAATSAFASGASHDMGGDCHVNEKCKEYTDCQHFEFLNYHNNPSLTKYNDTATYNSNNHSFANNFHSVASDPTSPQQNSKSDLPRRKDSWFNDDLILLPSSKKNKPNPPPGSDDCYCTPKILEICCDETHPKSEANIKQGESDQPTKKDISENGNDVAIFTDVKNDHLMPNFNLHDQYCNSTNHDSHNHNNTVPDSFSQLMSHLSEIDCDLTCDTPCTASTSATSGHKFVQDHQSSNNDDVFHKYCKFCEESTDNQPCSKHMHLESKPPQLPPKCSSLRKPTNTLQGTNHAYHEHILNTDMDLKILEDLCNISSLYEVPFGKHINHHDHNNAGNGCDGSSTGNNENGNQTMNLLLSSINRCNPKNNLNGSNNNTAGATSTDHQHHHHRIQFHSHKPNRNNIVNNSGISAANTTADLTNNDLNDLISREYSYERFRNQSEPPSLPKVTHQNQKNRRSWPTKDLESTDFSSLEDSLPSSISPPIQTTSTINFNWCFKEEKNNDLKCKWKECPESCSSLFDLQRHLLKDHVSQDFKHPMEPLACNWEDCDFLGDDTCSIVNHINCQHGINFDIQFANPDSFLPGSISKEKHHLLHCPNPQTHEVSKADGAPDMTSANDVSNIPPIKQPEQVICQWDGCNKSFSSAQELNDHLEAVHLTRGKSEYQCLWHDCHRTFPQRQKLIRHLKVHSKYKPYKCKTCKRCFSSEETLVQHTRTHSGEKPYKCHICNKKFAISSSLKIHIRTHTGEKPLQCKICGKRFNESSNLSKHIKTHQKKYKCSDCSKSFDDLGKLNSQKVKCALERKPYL
# Assay: PBM E-score (8-mer binding enrichment) (E-score (-0.5 to 0.5)); higher = stronger / more preferred TF binding
# Conditions: protein concentration: 200 nM; construct: GST-full length
# In short: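 The E-score, a modified Wilcoxon-Mann-Whitney statistic, was computed by the Universal PBM Analysis Suite for every ungapped eight-base word pooled with its reverse complement. Scans behind it were normalised with masliner after bound GST-tagged yeast transcription factors were detected with fluorescent anti-GST. The proteins, at about 100-200 nM, had been applied to universal all-10-mer Agilent arrays made double-stranded by primer extension.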
row,Sequence,PBM E-score
1,AGTGCACG,-0.151
2,GACCCCTA,0.276
3,CTTAACGA,-0.00709
4,ATTCACTC,-0.105
5,CGGTTACA,0.411
6,ACCCTTGA,0.383
7,AGCCTACT,-0.212
8,ACACGCTA,-0.194
9,CGCCCATC,-0.171
10,ACAACCGC,0.285
11,CGGTACAC,0.0303
12,TCATGCGA,-0.00209
13,AGAGGCCC,-0.108
14,AGGGTATG,0.395
15,CAGGGTCG,0.275
16,ACACCTAA,0.0902
17,ACACCCTA,0.335
18,AGGAACCC,0.104
19,GACAAAGC,-0.143
20,CGAGGGTA,0.371
21,CGCCACTC,-0.113
22,ACGTAGGA,-0.12

row,Sequence,PBM E-score
1,CCAGGGTC,0.19
2,AGCCTAAT,-0.212
3,CGACAACC,0.339
4,CCTTCACA,0.0885
5,GTCCCTAA,0.109
6,ATCCTAAT,0.0542
7,ATTACCTG,0.149
8,GAGAATAA,0.0442
9,AGATTTGC,-0.0426
10,CATACAGC,-0.249
11,GGTACCAC,0.362
12,TTAGAGAA,-0.0471
13,GGGTACTA,0.335
14,AGCAGGGG,-0.0612
15,GCATAACC,0.414
16,TAAAGGAA,0.00829
17,ACATTCGT,-0.0131
18,CCCTTCAG,0.122
19,TACCCTGA,0.406
20,GACCTGAA,0.132
21,ATATCTGG,-0.138
22,CACCATGA,0.00417

row,Sequence,PBM E-score
1,GAGACAAA,-0.173
2,ACGTACCG,-0.111
3,ACGTTACA,-0.0394
4,AGTCTTAT,-0.115
5,CCGATCGG,0.13
6,CTTTGCGC,-0.0424
7,CATGACCC,0.38
8,TAACCTTA,0.39
9,AAATGGGA,-0.0864
10,GGGTTTAA,0.242
11,ATTTGCGA,0.0692
12,CCATACCC,0.29
13,ACACTTTC,-0.104
14,ACGATGGA,0.00241
15,AGCTGTCC,-0.225
16,AAGTACCT,0.213
17,AACCATGC,0.156
18,TTCTTCAA,0.0925
19,AGGTTATG,0.475
20,GTGAGTCA,-0.0169
21,CACGGTTC,-0.13
22,AAGATGCA,0.0988

row,Sequence,PBM E-score
1,GGCCTTAA,0.319
2,GTAACCCA,0.468
3,CGAGCGTA,-0.102
4,AAATGGCT,0.00044
5,GGTAATAA,0.338
6,CCGGGTTC,0.247
7,GCGGTAAA,0.165
8,GGGGGTTA,0.0334
9,AACCCCGT,0.277
10,CAGGTTAA,0.325
11,CGTATCGA,-0.133
12,GCAACCCC,0.342
13,CAACGCGC,0.0876
14,CCGTAACA,0.0988
15,CAGAAGCC,-0.173
16,CCAAAAAC,0.256
17,GAAACATC,-0.0445
18,ACCCTATC,0.276
19,AGACGCTA,-0.167
20,ACAAGGGC,-0.137
21,AGACAACC,0.31
22,CGGGTAAA,0.144

row,Sequence,PBM E-score
1,AACCCTTG,0.444
2,CGGTAATA,0.219
3,CCCCTCGG,0.34
4,AGGTAACA,0.344
5,CGCTTAGC,-0.239
6,ACCCCTTC,0.234
7,GCAAGGTA,0.265
8,CTCCTGTA,-0.0674
9,ACACTTAT,-0.101
10,AGGGTTTA,0.315
11,CAACCCTG,0.419
12,GATACCCA,0.184
13,ATGTCGCG,0.0309
14,ACCATAAC,0.399
15,ATGGCCAT,0.332
16,GGGGGGTA,-0.0438
17,AAACTTAT,0.19
18,CGGGTCGC,0.0356
19,AGTAAACC,0.177
20,GCCAGCAC,-0.171
21,CCGGTGCG,0.0015
